Reference: paper PMC7826789 (International Journal of Molecular Sciences, 2021)

What was measured:
Conditions in all cases: Compound Concentration (nM):1000
[1] = tested on: CDKL3
[2] = tested on: CDKL5
[3] = tested on: CHEK1
[4] = tested on: CHEK2
[5] = tested on: CIT
[6] = tested on: CLK1
[7] = tested on: CLK2
[8] = tested on: CLK3
[9] = tested on: CLK4
[10] = tested on: CSF1R-autoinhibited
[11] = tested on: CSF1R
[12] = tested on: CSK
[13] = tested on: CSNK1A1L
[14] = tested on: CSNK1A1
[15] = tested on: CSNK1D
[16] = tested on: CSNK1E
[17] = tested on: CSNK1G1
[18] = tested on: CSNK1G2
[19] = tested on: CSNK1G3
[20] = tested on: CSNK2A1
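Also: KINOMEscan scanMAX binding as percent activity remaining versus control; lower means stronger binding.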

Compound	Percent Control [1]	Percent Control [2]	Percent Control [3]	Percent Control [4]	Percent Control [5]	Percent Control [6]	Percent Control [7]	Percent Control [8]	Percent Control [9]	Percent Control [10]	Percent Control [11]	Percent Control [12]	Percent Control [13]	Percent Control [14]	Percent Control [15]	Percent Control [16]	Percent Control [17]	Percent Control [18]	Percent Control [19]	Percent Control [20]
COc1cccc(-n2ncc3c(N/N=C/c4ccncc4)ncnc32)c1 [GW784752X]	46%	5.1%	100%	87%	86%	42%	61%	100%	45%	96%	100%	78%	91%	94%	92%	100%	100%	100%	100%	20%
NS(=O)(=O)c1ccc(N/N=C2\C(=O)Nc3ccc(C(=O)NCCc4c[nH]cn4)cc32)cc1 [GW300660X]	100%	36%	100%	64%	100%	72%	5.5%	100%	76%	90%	100%	100%	100%	89%	100%	100%	100%	100%	100%	27%
CC1=C(C(=O)Nc2ccc3[nH]ncc3c2)C(c2ccc(Cl)c(Cl)c2)CC(=O)N1 (stereo not drawn) [GSK299115A]	95%	97%	95%	100%	100%	75%	67%	78%	52%	74%	97%	91%	66%	84%	100%	100%	100%	88%	96%	91%
Nc1ncnc2occ(-c3ccc(NC(=O)Nc4cc(C(F)(F)F)ccc4F)cc3)c12 [GW770249X]	13%	100%	100%	96%	44%	41%	100%	100%	57%	25%	0.2%	74%	92%	100%	82%	76%	98%	92%	99%	100%
COc1cc(C)c(N(C)C(=O)CN(C)C)cc1Nc1nc(Nc2cccc(F)c2C(N)=O)c2cc[nH]c2n1 [GSK2219385]	100%	44%	92%	69%	100%	54%	58%	91%	67%	100%	100%	95%	67%	47%	23%	23%	54%	11%	28%	78%
CCS(=O)(=O)c1ccc(OC)c(Nc2ncc(-c3cccc(F)c3)o2)c1 [GW621970X]	100%	60%	100%	100%	100%	19%	12%	75%	23%	6.2%	48%	98%	100%	100%	100%	100%	100%	100%	100%	6.2%
C[C@@H](Oc1cc(-n2cnc3ccc(OC4CCN(C)CC4)cc32)sc1C(N)=O)c1ccccc1Cl [GSK579289A]	100%	100%	90%	100%	78%	62%	88%	87%	95%	73%	65%	76%	89%	77%	80%	100%	83%	80%	100%	55%
COc1ccccc1-c1cc(/C=C2\C(=O)Nc3ncc(Br)cc32)cc(Br)c1O [GW442130X]	93%	88%	100%	79%	89%	100%	67%	84%	85%	100%	100%	100%	100%	100%	94%	79%	100%	94%	100%	66%
Cl.O=S1CCN(Cc2ccc(-c3ccc4ncnc(Nc5ccc(OCc6ccccc6)c(F)c5)c4c3)o2)CC1 [GW576924A]	100%	60%	100%	99%	100%	100%	100%	100%	100%	100%	100%	100%	100%	100%	100%	100%	100%	100%	100%	84%
COc1cccc(-c2c[nH]c3c(N/N=C/c4ccncc4)ncnc23)c1 [GW814408X]	8%	4.2%	100%	86%	54%	30%	44%	80%	30%	74%	46%	66%	100%	88%	92%	83%	100%	90%	100%	14%
CC(C)COC(=O)c1ccc2c(c1)/C(=C/Nc1ccc(S(N)(=O)=O)cc1)C(=O)N2 [GW416981X]	64%	5.1%	100%	42%	86%	18%	2.3%	98%	41%	95%	100%	100%	50%	99%	100%	100%	96%	94%	100%	9%
COc1ccc2[nH]c3c4[nH]c5ccc(OC)cc5c4c4c(c3c2c1)C(=O)NC4=O [GW296115X]	91%	94%	12%	1.7%	35%	80%	56%	79%	57%	59%	58%	95%	91%	62%	94%	52%	74%	86%	100%	61%
COc1cc(/C=N/Nc2ncnc3[nH]ncc23)ccc1O [GW578748X]	97%	100%	7%	51%	83%	19%	29%	85%	50%	56%	93%	67%	94%	61%	57%	60%	67%	42%	79%	8.7%
CN(C)CCNC(=O)Nc1ccc(N(C)c2ccnc(Nc3ccc(CS(C)(=O)=O)cc3)n2)cc1.Cl [GW830900A]	100%	100%	100%	93%	100%	85%	94%	99%	100%	41%	0.6%	98%	85%	79%	93%	88%	90%	96%	95%	78%
COc1cc2ncnc(Nc3ccc4c(cnn4Cc4ccccc4)c3)c2cc1OC.Cl [GW282449A]	100%	55%	100%	0%	100%	100%	100%	100%	100%	100%	100%	5.1%	100%	100%	100%	97%	100%	100%	100%	82%
C/C(Nc1ccc(S(N)(=O)=O)cc1)=C1/C(=O)Nc2ccccc21 [GW335962X]	94%	100%	93%	51%	86%	98%	78%	98%	100%	40%	100%	86%	97%	67%	87%	100%	88%	85%	99%	57%
CN1CCN(C(=O)c2ccc(NC(=O)Nc3ccc(N(C)c4ccnc(Nc5ccc(CS(C)(=O)=O)cc5)n4)cc3)cc2)CC1.Cl [GW830263A]	72%	100%	100%	68%	79%	84%	54%	95%	100%	8.8%	0%	62%	100%	85%	99%	75%	100%	100%	100%	83%
Cl.O=C(Nc1ccc(Oc2ccc3[nH]c(NC(=O)c4ccccc4)nc3c2)cc1)Nc1cc(C(F)(F)F)ccc1F [GW709042A]	96%	100%	96%	100%	0%	44%	100%	100%	79%	79%	6.1%	96%	97%	100%	87%	83%	100%	100%	100%	92%
COC(=O)Nc1nc2ccc(Oc3ccc(NC(=O)Nc4cc(C(F)(F)F)ccc4F)cc3)cc2s1.Cl [GW693917A]	15%	38%	95%	76%	1.8%	42%	100%	82%	100%	86%	2.3%	70%	92%	83%	100%	98%	96%	100%	94%	91%
O=C1Nc2ccc(C(=O)c3ccco3)cc2C1=Cc1cc(Cl)c(O)c(Cl)c1 [GW406108X]	100%	100%	100%	42%	89%	3.3%	0.1%	6.2%	12%	61%	93%	79%	100%	93%	100%	100%	82%	96%	100%	9.7%
COc1ccc(COc2ccc(Cc3cnc(N)nc3N)cc2OC)cc1 [GW632580X]	90%	84%	91%	100%	80%	100%	91%	100%	100%			87%	86%	100%	100%	100%	88%	88%	100%	90%
Cl.c1ccc(Cc2nc3ccc(Nc4ncnc5ccccc45)cc3[nH]2)cc1 [GR269666A]	100%	59%	100%	94%	100%	91%	93%	100%	100%	100%	100%	22%	100%	100%	100%	93%	100%	100%	100%	82%
